# Measured values published in ChEMBL document CHEMBL3433997, “St. Jude Leishmania screening dataset” (2016).
# What was measured:
# Type in all cases: functional
# [1] = target: Solute carrier family 2, facilitated glucose transporter member 1 (Homo sapiens) (UniProt P11166); experiment: ST_JUDE_LEISH: Cytotoxicity at 2uM final concentration against transgenic Leishmania Mexicana promastigotes LmGLUT1 that are glucose transport deficient and complemented with the human glucose transporter GLUT1. Activity is measured by DNA content using SYBR green in vitro
# [2] = target: Hexose transporter 1 (Plasmodium falciparum) (UniProt O97467); experiment: ST_JUDE_LEISH: Cytotoxicity at 2uM final concentration against transgenic Leishmania Mexicana promastigotes LmPfHT that are glucose transport deficient and complemented with the Plasmodium falciparum hexose transporter. Activity is measured by DNA content using SYBR green in vitro
# [3] = target: Glucose transporter (Leishmania mexicana) (UniProt O61059); experiment: ST_JUDE_LEISH: Cytotoxicity at 2uM final concentration against transgenic Leishmania Mexicana promastigotes LmGT2 that are glucose transport deficient and complemented with the L. Mexicana glucose transporter 2. Activity is measured by DNA content using SYBR green in vitro
# Solute carrier family 2, facilitated glucose transporter member 1 (Homo sapiens), sequence (P11166 whole entry): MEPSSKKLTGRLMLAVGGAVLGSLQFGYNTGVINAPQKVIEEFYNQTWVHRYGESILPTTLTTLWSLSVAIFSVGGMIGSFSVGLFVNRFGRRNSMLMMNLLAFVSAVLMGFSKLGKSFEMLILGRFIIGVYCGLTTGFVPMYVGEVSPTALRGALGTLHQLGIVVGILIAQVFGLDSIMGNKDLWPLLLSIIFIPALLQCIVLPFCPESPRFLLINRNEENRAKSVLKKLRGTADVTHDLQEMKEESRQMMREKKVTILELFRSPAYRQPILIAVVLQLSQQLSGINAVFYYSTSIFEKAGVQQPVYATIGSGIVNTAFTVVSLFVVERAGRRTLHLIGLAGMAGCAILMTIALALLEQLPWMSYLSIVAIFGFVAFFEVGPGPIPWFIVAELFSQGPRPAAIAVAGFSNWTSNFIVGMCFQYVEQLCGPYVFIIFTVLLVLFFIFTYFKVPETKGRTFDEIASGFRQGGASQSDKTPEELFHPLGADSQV
SMILES,inhibition [1],inhibition [2],inhibition [3]
COc1cc(NC(=O)Nc2ccnc3ccccc23)cc(OC)c1,0.62%,-0.6%,1.16%
COCn1ncc2cc(-c3cccc(NC(=O)c4csc(NC(C)=O)n4)c3)ccc21,3.31%,1.44%,2.05%
CCCc1cc(Cc2cnc(N)nc2N)cc(CCC)c1OCCCCC(=O)O,1.12%,1.3%,0.16%
FC(F)(F)c1ccc2[nH]c(-c3ccc(-c4cccc(CNCCN5CCNCC5)c4)cc3)nc2c1,0.53%,-0.94%,-1.87%
COc1ccc(C2N=C(N)N=C(N)N2c2ccc(Cl)cc2)cc1OC (stereo unspecified),2.61%,2.52%,2.93%
O=C(CNC(=O)c1ccc(O)cc1)Nc1ccc(-c2cccc(-c3nc4cc(C(F)(F)F)ccc4[nH]3)c2)cc1,8.61%,8.61%,8.38%
CCOC(=O)N1CCC(NC(=O)c2ccc(C(C)(C)C)cc2OC)CC1,3.46%,3.5%,3.13%
Cc1cc(=NN=Cc2ccc(F)cc2)c2ccc(F)cc2[nH]1,0.14%,0.15%,-0.46%
COc1ccc(NC(=O)c2csc(-c3cc(NC(=O)c4ccnc(N5CCCC5)c4)ccc3C)c2)cc1N1CCN(C)CC1,1.89%,2.56%,-1.28%
N#Cc1ccc(NC(=O)c2ccc(Cc3ccc4c(c3)CCN(C3CCC3)CC4)cn2)cc1,9.64%,10.6%,10.4%
COc1cc2ccccc2cc1CCNCCCCNCCc1cc2ccccc2cc1OC,101%,82.7%,104%
CCN(CCO)Cc1ccc(-c2ccc(NS(=O)(=O)c3cccc4cccnc34)cc2)cc1,89.5%,95.5%,92.4%
CCOc1cc2ccccc2cc1CNCCCCCCNCc1cc2ccccc2cc1OCC,5.01%,7.4%,0.64%
CCCCc1cc(NCC)nc(Nc2ccc(F)cc2)n1,18.4%,10.4%,4.95%
c1cc2[nH]c(CCc3nc4cc(C5=NC6CCCCC6N5)ccc4[nH]3)nc2cc1C1=NC2CCCCC2N1 (stereo unspecified),19.7%,18.5%,6.48%
O=C(NC1CC1)c1ccc(N2CCCC(COc3ccc4c(c3)CCCC4)C2)nc1 (stereo unspecified),2.1%,1.8%,1.93%
Nc1nc(N)c2c(ccc3c2ccn3C2C=CCCC2)n1 (stereo unspecified),56.1%,71.8%,34.4%
CCOC(=O)c1cc(C(=O)NCCCCN2CCC(c3ccc(CC)cc3OCC)CC2)ccc1-c1ccc(C(F)(F)F)cc1,10.1%,8.59%,3.34%
CC(C)c1ccc(CN2CCCCC(NC(=O)c3cc(-c4ccccc4Cl)cs3)C2)cc1 (stereo unspecified),-0.41%,-1.98%,-4.09%
OCc1ccc(-c2cncc(Nc3ccc(F)c(Cl)c3)c2)cc1,3.7%,4.21%,1.04%
CNCCNCc1ccc(-c2cccc(-c3nc4cc(C(F)(F)F)ccc4[nH]3)c2)cc1,3.52%,0.66%,1.45%
CC(C)(C)c1ccc(/C=C/C(=O)NCCCCCN2CCC(c3c[nH]c4ccccc34)CC2)cc1,4.78%,4.13%,-1.25%
Cc1cc2c(/C=C/C(=O)NC3CCC(CCN4CCc5ccc(C#N)cc5CC4)CC3)cccc2[nH]1 (stereo unspecified),4%,4.14%,3.25%
CN1CCN(c2ccnc3cc4c(cc23)N(Cc2ccccc2)CC4)CC1,-1.34%,-0.13%,0.13%

SMILES,inhibition [1],inhibition [2],inhibition [3]
CCOc1cc(C(=O)N[C@@H](Cc2ccccc2)[C@H](O)CNCc2cc(OC)cc(OC)c2)cc(N2CCCC2=O)c1,9.97%,8.91%,2.86%
COc1ccc(-n2nc(C(=O)NCCC3=CCCCC3)c3ccccc3c2=O)cc1,0.62%,-0.88%,-0.39%
COc1ccc(C2C(C(=O)Nc3cc(C)ccc3OC)c3ccccc3C(=O)N2C)cc1 (stereo unspecified),5.62%,5.84%,1.74%
CCCCn1c(C(C)Oc2ccc(Cl)cc2Cl)nc2cc(S(N)(=O)=O)ccc21 (stereo unspecified),-0.86%,-1.81%,-1.84%
O=C(NCC1CCN(CC2CCCCC2)C1)c1cc(-c2cccc(Cl)c2)cs1 (stereo unspecified),2.86%,1.57%,1.14%
COC(=O)c1ccccc1N1CCN(CCCCNC(=O)c2ccc(NC(=O)c3cc(Cl)cc(Cl)c3)cc2)CC1,3.86%,5.53%,3.09%
Cc1nc(-c2cccc(Nc3nccc(NCC(O)c4ccc(C(F)(F)F)cc4)n3)c2)cs1 (stereo unspecified),1.28%,1.67%,-0.68%
CN(C)S(=O)(=O)c1ccc(C(=O)N(c2nc(-c3ccccc3)cs2)C2CCCCC2)cc1,3.2%,3.31%,2.06%
COc1ccc(S(=O)(=O)N(CCCN2CCN(C)CC2)Cc2csc(-c3ccc(CNCc4ccccc4)cc3)n2)cc1,-1.13%,2.47%,1.67%
O=C(Nc1cccc(-c2nn3ccccc3c2-c2ccnc(Nc3ccc(C(=O)N4CCOCC4)cc3)n2)c1)c1c(F)cccc1F,23.1%,7.72%,2.78%
O=C(Nc1ccc(OC2CCN(CC3CC3)CC2)c(Cl)c1)c1ccc2ncccc2c1,8.41%,9.49%,7.58%
COc1ccc(CNC2CCN(C)CC2)cc1-c1ccc(S(=O)(=O)NC2CCC2)c(F)c1,0.83%,0.39%,1.91%
Cc1ccc(Cn2ncc(N3CCNCC3)c(Cl)c2=O)cc1NC(=O)Nc1ccc(-c2ccccc2)cc1,-0.01%,2.78%,2.01%
COc1cc(C(=O)N2C(c3nccs3)C(C(=O)N(OC)C(C)c3ccccc3)CC2(CC(C)C)C(=O)OC(C)(C)C)ccc1C(C)(C)C (stereo unspecified),4.49%,3.71%,1.29%
c1ccc(CNCc2ccc(-c3cccc(-c4nc5ccccc5[nH]4)c3)cc2)cc1,-1.6%,-1.2%,-1.62%
OCCN1CCN(Cc2cccc(-c3ccc(-c4nc5cc(C(F)(F)F)ccc5[nH]4)cc3)c2)CC1,5.08%,3.3%,2.62%
COc1cc(-c2nnc(SCC(=O)Nc3cc(C)on3)n2C)cc(OC)c1O,7.83%,7.61%,7.59%
COc1ccc(NC(=O)[C@H](CC(C)C)Nc2cc(C)nc(NCc3cccc(C)c3)n2)cc1,9.89%,9.82%,7.22%
Cc1nc(C)c(CC(=O)Nc2cccc(-c3cccc(-c4nc5cc(C(F)(F)F)ccc5[nH]4)c3)c2)s1,2.61%,2.61%,1.2%
COc1cc(F)c2ncc(Cl)c(CCN3CCC(NCc4ccc5c(c4)NC(=O)CS5)CC3)c2c1,15.1%,18.3%,8.82%
O=C(Nc1ccc(F)c(C(F)(F)F)c1)NC1CCN(CCCCCNC(=O)C2CC2c2ccc(Cl)c(Cl)c2)CC1 (stereo unspecified),4.2%,3.79%,4.44%
Cc1cccc(NC(=O)NCc2ccccc2)n1,1.62%,1.46%,2.38%
OCC1CCN(Cc2ccc(-c3ccc(-c4nc5cc(C(F)(F)F)ccc5[nH]4)s3)cc2)CC1,1.82%,0.23%,1.7%
COc1ccc(CCn2c(C3CCCCC3)nc3oc4ccccc4c(=O)c3c2=O)cc1,3%,5.28%,-0.12%

SMILES,inhibition [1],inhibition [2],inhibition [3]
CS(=O)(=O)Nc1cccc(-c2cnc3[nH]cc(-c4ccc(C(=O)O)cc4)c3c2)c1,0.37%,0.36%,3.74%
Oc1c(C(Nc2ccccn2)c2ccc(Cl)cc2Cl)ccc2cccnc12 (stereo unspecified),3.22%,5.81%,0.74%
Cc1nc(N)nc(N)c1OCCCOc1cccc(Cl)c1Cl,65.6%,65.8%,56.7%
CC1CCCN1Cc1ccc(-c2ccc3c(=O)cc(CCc4cccc(F)c4F)n(CC(=O)N(C)Cc4ccc(-c5ccc(C(F)(F)F)cc5)cc4)c3n2)cc1 (stereo unspecified),-0.63%,-4.81%,10.4%
CC[C@H](C)CNC(=O)c1cncc(-c2cccc(CN(C)C3CCN(C)CC3)c2)c1,2.22%,2.75%,3.37%
CCN(CC)CCCCOc1ccc2c(c1)C(=O)c1cc(OCCCCN(CC)CC)ccc1-2,10.2%,4.61%,0.2%
Oc1cccc2ccc(Nc3ccccn3)nc12,0.94%,2.29%,-0.77%
CNC(=O)c1cc(S(=O)(=O)Nc2ccc(OC)cc2)cs1,0.48%,0.9%,2.1%
N#Cc1ccc2c(c1)CN(C1CCC(NC(=O)c3cc(-c4ccc(Cl)cc4)cs3)CC1)CCC2 (stereo unspecified),3.29%,0.21%,1.7%
Cc1ccc(CN2CCC(Oc3cccc(NC(=O)c4ccc(C(F)(F)F)cc4)c3)CC2)cc1,5.11%,0.79%,3.6%
COc1ccc(CNCc2cccc(-c3ccc(-c4nc5ccccc5[nH]4)cc3)c2)cc1,3.35%,1.89%,3.52%
N#Cc1ccc2[nH]c(-c3ccccc3)nc2c1,7.3%,6.06%,5.78%
CC(=O)Nc1ccc2[nH]cc(C3CCN(CC4CCC(NC(=O)/C=C/c5ccccc5Cl)CC4)CC3)c2n1 (stereo unspecified),6.86%,5.52%,6.59%
CCCCC(=O)Nc1nc2ccc([N+](=O)[O-])cc2s1,1.98%,2.81%,-0.58%
CS(=O)(=O)c1ccc(CCNCc2ccc(-c3ccc(CNC4CCN(Cc5ccccc5)CC4)cc3)nc2)cc1,-0.83%,-1.16%,-2.69%
Cc1nc(N2CCC(C)CC2)c2c3c(sc2n1)CCCC3,2.21%,2.09%,0.47%
O=C(/C=C/c1ccc(Cl)c(Cl)c1)NCCCCCN1CCC(NC(=O)Nc2ccc(F)cc2F)CC1,1.35%,2.88%,1.33%
Cc1cc(NC(=O)c2cccs2)ccc1OC1CCN(Cc2ccccc2)CC1,3.33%,3.27%,3.22%
Cc1cc(N2CC=CCC2)nc(NC(=N)Nc2ccc(Cl)cc2)n1,6.87%,7.74%,6.89%
COc1ccc2[nH]c(C)cc(=NN=Cc3ccc(Cl)cc3)c2c1,6.05%,6.41%,-0.5%
COc1ccc(NC(=O)NC2CCN(c3ccnc4cc(Cl)ccc34)CC2)cc1,3.93%,1.61%,0.02%
FC(F)(F)c1cccc(-c2cc(NCCCn3ccnc3)nc(-c3ccncc3)n2)c1,-3.57%,-1.14%,-0.33%
COc1ccc2nccc([C@@H](O)CN3CCC(NC(=O)/C=C/c4ccc5[nH]c(=O)ccc5c4)CC3)c2c1,2.93%,1.78%,2.05%
CC1(C)NC(N)=NC(=N)N1OCOc1ccc(Cl)cc1,3.62%,1.85%,4.23%
